Results filed as inconclusive are left out. Activity calls are given as the source filed them. Calls come from the whole dose curve; as a rule, active = well fitted curve in the direction sought with a large enough effect; inconclusive = small, poorly fitted or top-dose-only effect, or another doubt; inactive = no such curve, though single readings can be large; an effect the other way counts as inactive or inconclusive.
Assays:
[1] = test system: MKL-1; test: qHTS assay to identify novel small-molecules to repurpose for Merkel cell carcinoma treatment (AID 1296009); details: MCC and control cell lines, CellTiter-Glo viability, 72 h; series mostly up to 46 µM; note: nearly all actives have a fitted effect of over 60% in size
Method in brief: (§1)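 Viability readout: ATP luminescence (CellTiter-Glo) after 72 hr drug exposure at 37 degree celsius. Dose-response format was 8 points for NPC and 11 points for MIPE; data normalized to in-plate controls.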

[2] = test system: MKL-2; test: as above; details: MCC and control cell lines, CellTiter-Glo viability, 72 h; series mostly up to 46 µM
Method in brief: as §1

[3] = test system: UISO; test: as above; details: MCC and control cell lines, CellTiter-Glo viability, 72 h; series mostly up to 46 µM
Method in brief: as §1

[4] = test system: WaGa; test: as above; details: MCC and control cell lines, CellTiter-Glo viability, 72 h; series mostly up to 46 µM
Method in brief: as §1

[5] = test system: C33A; test: Primary qHTS to identify gynecologic anti-cancer compounds using libraries of approved drugs and bioactive compounds (AID 1345084); details: Gynecologic cancer cell panel viability, ATPlite luminescence, 48 h; series mostly up to 57.5 µM; note: nearly all actives have a fitted effect of over 55% in size
Method in brief: (§2)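 Cell viability after 48 h drug treatment, ATPlite luminescence readout; five doses.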

[6] = test system: CAOV3; test: as above; details: Gynecologic cancer cell panel viability, ATPlite luminescence, 48 h; series mostly up to 57.5 µM
Method in brief: as §2

[7] = test system: CASKI; test: as above; details: Gynecologic cancer cell panel viability, ATPlite luminescence, 48 h; series mostly up to 57.5 µM
Method in brief: as §2

[8] = test system: Es-2; test: as above; details: Gynecologic cancer cell panel viability, ATPlite luminescence, 48 h; series mostly up to 57.5 µM
Method in brief: as §2

[9] = test system: HeLa; test: as above; details: Gynecologic cancer cell panel viability, ATPlite luminescence, 48 h; series mostly up to 57.5 µM
Method in brief: as §2

[10] = test system: Hek293T; test: as above; details: Gynecologic cancer cell panel viability, ATPlite luminescence, 48 h, control line for the selectivity index; series mostly up to 57.5 µM
Method in brief: as §2

[11] = test system: JEG-3; test: as above; details: Gynecologic cancer cell panel viability, ATPlite luminescence, 48 h; series mostly up to 57.5 µM
Method in brief: as §2

[12] = test system: OV90; test: as above; details: Gynecologic cancer cell panel viability, ATPlite luminescence, 48 h; series mostly up to 57.5 µM
Method in brief: as §2

[13] = test system: PA-1; test: as above; details: Gynecologic cancer cell panel viability, ATPlite luminescence, 48 h; series mostly up to 57.5 µM
Method in brief: as §2

[14] = test system: SKOV3; test: as above; details: Gynecologic cancer cell panel viability, ATPlite luminescence, 48 h; series mostly up to 57.5 µM
Method in brief: as §2

[15] = test system: Tov-21-G; test: as above; details: Gynecologic cancer cell panel viability, ATPlite luminescence, 48 h; series mostly up to 57.5 µM
Method in brief: as §2

[16] = test system: Tov112D; test: as above; details: Gynecologic cancer cell panel viability, ATPlite luminescence, 48 h; series mostly up to 57.5 µM
Method in brief: as §2

[17] = Drug repurposing screens with cells derived from glioblastoma tumor samples (AID 1345199); details: GBM patient neurospheres viability, ATP luminescence, 48 h; note: nearly all actives have a fitted effect of over 40% in size; for activity, negative = cell killing: % is set by controls: 0 for no effect and ±100 for the full control effect
Method in brief: (§3)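 Primary testing used CD133+ neurospheres from four GBM patients, seven concentrations, 48 h exposure and ATP-based viability; confirmation added three slower-growing patient lines.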

[18] = test system: astro; test: as above; details: viability, ATP luminescence, 48 h; series mostly up to 45.9 µM
Method in brief: as §3

[19] = test system: NIH3T3; test: qHTS assay to identify novel small-molecules to repurpose for Merkel cell carcinoma treatment (AID 1296009); details: MCC and control cell lines, CellTiter-Glo viability, 72 h; at 44.8 µM (top of the series) unless noted; note: nearly all actives have a fitted effect of over 60% in size
Method in brief: as §1

[20] = qHTS assay to identify inhibitors of the type 1 interferon - major histocompatibility complex class I in skeletal muscle: Counter screen cell viability and HiBit confirmation (AID 1347412); details: iHSKM muscle cells + IFN-b, HiBiT or CellTiter-Glo, 24 h; note: nearly all actives have a fitted effect of over 60% in size
Method in brief: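 CRISPR HLA-B*08:01-HiBit immortalized human myoblasts (C25cl48) stimulated with 4 ng/ml IFN-beta and compounds (12-point 1:3, top 46 uM final) for 24 h at 37 C. Duplicate plates read by HiBit lytic luminescence or CellTiter Glo ATP.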

[21] = at 20 µM (top of the series), tumour line C
[22] = at 45.9 µM (top of the series), tumour line B
[23] = at 45.9 µM (top of the series), tumour line D
[24] = at 46.1 µM (top of the series), tumour line C
[25] = at 46 µM (top of the series), tumour line A
Potency is the fitted concentration of half-maximal effect.

CN(C)[C@@H]1C(=O)C(C(=O)NCN2CCCC2)=C(O)[C@@]2(O)C(=O)C3=C(O)c4c(O)cccc4[C@@](C)(O)C3C[C@@H]12 (stereo partly specified)
inactive: Potency [1] | Potency [2] | Potency [3] | Potency [4] | Potency [5] | Potency [6] | Potency [7] | Potency [8] | Potency [9] | Potency [10] | Potency [11] | Potency [12] | Potency [13] | Potency [14] | Potency [15] | Potency [16] | activity, negative = cell killing [17, 21] -9.38% | activity, negative = cell killing ([17]; at 21.2 µM (top of the series), tumour line B) -5.39% | activity, negative = cell killing ([17]; at 21.2 µM (top of the series), tumour line D) 11.2% | activity, negative = cell killing ([17]; at 21.3 µM (top of the series), tumour line A) -7.96% | activity, negative = cell killing [17, 22] -10.2% | activity, negative = cell killing [17, 23] -31.8% | activity, negative = cell killing [17, 24] 27.9% | Potency [18]

C=CCCCCCCCCC(=O)O
inactive: Potency [1] | Potency [2] | Potency [3] | Potency [4] | Potency [5] | Potency [7] | Potency [8] | Potency [9] | Potency [10] | Potency [11] | Potency [12] | Potency [13] | Potency [14] | Potency [15] | Potency [16] | activity, negative = cell killing [17, 22] -14.2% | activity, negative = cell killing [17, 23] -8.73% | activity, negative = cell killing [17, 25] -10.4% | activity, negative = cell killing [17, 24] 6.77% | Potency [18]

CCNc1nc2c(ncn2[C@H]2C[C@H](O)[C@@H](CO)O2)c(=O)[nH]1
inactive: outcome [19] | Potency [5] | Potency [6] | Potency [7] | Potency [8] | Potency [9] | Potency [10] | Potency [11] | Potency [12] | Potency [13] | Potency [14] | Potency [15] | Potency [16]

COc1cc2c3cc1Oc1cc(ccc1O)C[C@@H]1c4c(cc(OC)c(O)c4Oc4ccc(cc4)C[C@@H]3N(C)CC2)CC[N+]1(C)C
inactive: Potency [1] | Potency [2] | Potency [3] | Potency [4] | Potency [5] | Potency [7] | Potency [8] | Potency [9] | Potency [10] | Potency [11] | Potency [12] | Potency [13] | Potency [14] | Potency [15] | Potency [16] | activity, negative = cell killing [17, 22] 1% | activity, negative = cell killing [17, 23] -8.25% | activity, negative = cell killing [17, 24] 7.69% | Potency [18]

CC(C)OC(=O)c1cc(C(=O)OC(C)C)cc([N+](=O)[O-])c1
inactive: Potency [1] | Potency [2] | Potency [3] | Potency [4] | Potency [5] | Potency [7] | Potency [8] | Potency [9] | Potency [10] | Potency [11] | Potency [12] | Potency [13] | Potency [15] | Potency [16] | activity, negative = cell killing ([17]; at 91.6 µM (top of the series), tumour line A) -39.8% | activity, negative = cell killing ([17]; at 91.6 µM (top of the series), tumour line B) -8.41% | activity, negative = cell killing ([17]; at 91.6 µM (top of the series), tumour line D) -19.6% | activity, negative = cell killing ([17]; at 99.2 µM (top of the series), tumour line C) 10.5% | Potency [18]

COC(=O)c1nc(Cl)c(Cl)nc1N
active: Potency [1] 1.33 µM | Potency [2] 0.299 µM | Potency [3] 6.68 µM | Potency [4] 1.5 µM | Potency [5] 8.91 µM | Potency [9] 7.08 µM | Potency [10] 14.1 µM | Potency [13] 14.1 µM | Potency [15] 12.6 µM | Potency [16] 3.16 µM | Potency ([20]; HiBiT) 2.22 µM | Potency ([20]; Viability) 11.1 µM

Cc1cc(O)c2ccccc2c1O
active: Potency [1] 21.1 µM | Potency [4] 23.7 µM | Potency ([17]; tumour line A) 35.5 µM
inactive: Potency [5] | Potency [7] | Potency [9] | Potency [10] | Potency [11] | Potency [12] | Potency [14] | Potency [16] | activity, negative = cell killing [17, 24] 5.51%

CCCCC1C(=O)N(c2ccccc2)N(c2ccc(O)cc2)C1=O (stereo unspecified)
active: Potency [1] 1.5 µM | Potency [2] 0.596 µM | Potency [3] 6.68 µM | Potency [4] 2.99 µM | Potency [16] 22.4 µM | Potency ([17]; tumour line A) 7.94 µM
inactive: Potency [7] | Potency [9] | Potency [11] | activity, negative = cell killing [17, 21] -14.9%

Nc1cc(-c2ccncc2)c[nH]c1=O
inactive: Potency [1] | Potency [3] | Potency [4] | Potency [5] | Potency [6] | Potency [7] | Potency [8] | Potency [9] | Potency [10] | Potency [11] | Potency [12] | Potency [13] | Potency [15] | Potency [16] | activity, negative = cell killing [17, 22] -15% | activity, negative = cell killing [17, 23] 3.16% | activity, negative = cell killing [17, 25] -22.8% | activity, negative = cell killing [17, 24] -16.3% | Potency [18]

COc1ccc(-c2cc(=S)ss2)cc1
active: Potency [1] 26.6 µM
inactive: outcome [19] | Potency [5] | Potency [6] | Potency [7] | Potency [8] | Potency [9] | Potency [10] | Potency [11] | Potency [12] | Potency [13] | Potency [14] | Potency [15] | Potency [16] | activity, negative = cell killing [17, 22] -21.5% | activity, negative = cell killing [17, 23] -22.3% | activity, negative = cell killing [17, 24] -27.4% | Potency [18]

CN1CCN(c2cc3c(nn2)Oc2ccccc2N3C)CC1
active: Potency ([17]; tumour line A) 11.2 µM
inactive: Potency [1] | Potency [2] | Potency [3] | Potency [4] | Potency [5] | Potency [7] | Potency [8] | Potency [9] | Potency [11] | Potency [12] | Potency [13] | Potency [14] | Potency [15] | Potency [16] | activity, negative = cell killing [17, 22] -7.46% | Potency [18]

CCC1C(=O)OCC1Cc1cncn1C (stereo unspecified)
inactive: Potency [1] | Potency [2] | Potency [3] | Potency [4] | Potency [5] | Potency [7] | Potency [8] | Potency [9] | Potency [10] | Potency [11] | Potency [12] | Potency [13] | Potency [14] | Potency [15] | Potency [16] | activity, negative = cell killing [17, 22] -2.95% | activity, negative = cell killing [17, 23] -8.25% | activity, negative = cell killing [17, 25] -25.3% | activity, negative = cell killing [17, 24] -11.8% | Potency [18]

CC(N)C(=O)OC(C)(C)Cc1ccc(Cl)cc1 (stereo unspecified)
active: Potency ([17]; tumour line A) 20 µM
inactive: Potency [1] | Potency [2] | Potency [3] | Potency [4] | Potency [5] | Potency [7] | Potency [8] | Potency [9] | Potency [11] | Potency [12] | Potency [13] | Potency [14] | Potency [15] | Potency [16] | activity, negative = cell killing [17, 22] -21.1% | activity, negative = cell killing [17, 23] -21.2% | Potency [18]
